# The list is not random: actives were taken first. Their share in the collection is about 2.2%.
# A549 tox: kills or reduces viability of A549 cells in Nrf2 counter-screen | A549 ARE-Fluc cells, CellTiter-Fluor viability, 18-24 h | Potency, µM (series often up to 46 µM), without a hit: at the highest dose activity change, negative = cytotoxicity, actives largely listed as inhibitors | actives 0.16% (n = 390,000) | AID 504648; further: on the % scale 0 is the no-effect control and ±100 the full control effect
#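 A549 ARE_Fluc cells in 5% FBS OPTI-MEM were exposed to compounds in concentration-response for 18-24 h at 37 deg C. Viability was read by CellTiter-Fluor fluorescence (Ex 405/Em 525) after 30 min, before the luciferase read.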
# Nrf2 ARE act: Nrf2 pathway activation; actives 0.31% (n = 410,000); AID 624171; AREc32 ARE-luciferase reporter (MCF7-derived line), luminescence, 24 h; Potency, µM (top dose mostly 46.1 µM), for the others: top-dose activation, usual class: activators; further: % of control where 0% means no effect; nearly all actives have a fitted effect of over 65% in size
#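 AREc32 cells carrying an ARE-driven firefly luciferase, 1000 cells/well in OPTI-MEM with 5% FBS, dosed after overnight attachment and incubated 24 hr at 37 deg C. Steady-Glo luminescence read after 30 min at RT.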
# Nrf2 block: blocks Nrf2 signaling. A549 ARE-Fluc reporter, luciferase luminescence, 18-24 h. Potency, µM (series often up to 46 µM), for the others: top-dose activity change, negative = inhibition, actives largely listed as inhibitors. actives 2.1% (n = 360,000). AID 504444; further: on the % scale 0 is the no-effect control and ±100 the full control effect; nearly all actives have a fitted effect of over 60% in size
#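 Concentration-response testing used A549 ARE_Fluc cells at 5000 cells/well. Following an 18-24 h compound incubation, viability was read by fluorescence (Ex 405/Em 525) and luciferase output by luminescence.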
# Pin1 inh: blocks the human prolyl isomerase Pin1; Q13526; Pin1 FP peptide displacement, HiFluor488, 10 min; Potency, µM (doses to about 115 µM), without a hit: at the top dose activity, negative = inhibition, actives largely listed as inhibitors; actives 0.009% (n = 390,000); active means well fitted inhibition curve with a large enough effect in the polarisation, with a control signal flat, not every such curve was filed as active; inconclusive means small, poorly fitted or top-dose-only effect, or effect the other way, or a change in a side signal; inactive means no such curve, though single readings can be large or run the other way; the % refers to the polarisation; further: on the % scale 0 is the no-effect control and ±100 the full control effect
# Target sequence (Q13526 whole entry, looked up): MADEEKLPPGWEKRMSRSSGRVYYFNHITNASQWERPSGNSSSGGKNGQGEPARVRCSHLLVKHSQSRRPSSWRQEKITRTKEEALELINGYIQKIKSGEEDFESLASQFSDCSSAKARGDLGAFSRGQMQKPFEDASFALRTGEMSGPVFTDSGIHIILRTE
# Numbers without * were called inactive; ? = inconclusive; nt = no result shown; [ ] = dose if it differs, or a comment. Unless noted, the call rests on the fitted dose curve; in most records, active means well fitted curve in the direction sought with a large enough effect; inconclusive means small, poorly fitted or top-dose-only effect, or another doubt; inactive means no such curve, though single readings can be large; an effect the other way counts as inactive or inconclusive. Potency means the concentration at half of the fitted maximal effect.
SMILES,A549 tox,Nrf2 ARE act,Nrf2 block,Pin1 inh
Nc1cc(-c2ccccc2)nn1S(=O)(=O)c1ccc(F)cc1,-1.6%,-0.5%,18.4µM*,?
Cc1ccccc1CC1C(=O)Nc2ccc(Br)cc21 (stereo not given),3.7%,7.8%,-0.7%,1.8%
Nc1nc(Nc2ccccc2)nc(NCc2ccco2)c1[N+](=O)[O-],-1.5%,4.8%,-12.1%,?
C#CCn1c(=NC(=O)c2ccc(S(=O)(=O)N3CCc4ccccc4C3)cc2)sc2cc(S(N)(=O)=O)ccc21,5.17µM*,-1.6%,3.26µM*,68.3%
Cc1c(Cl)cccc1NC(=O)Nc1nnc(N(C)C2CCCCC2)s1,-1.5%,-0.2%,18.4µM*,-7.4%
CC(=O)Nc1ccc(NC(=S)NC(=O)c2ccc(-c3ccccc3)cc2)cc1,-2.6%,-0.6%,-22.9%,-3.0%
O=C(N/N=C/c1ccccn1)c1cc(-c2ccc(Cl)cc2)nc2ccccc12,?,7.7%,9.2µM*,12.3%
CC(C)Oc1ccccc1C1CC(=O)Nc2cc3c(cc21)OCO3 (stereo not given),?,-0.6%,7.31µM*,-14.1%
COc1ccc(C2/C=C\CN(C(=O)Nc3ccc(C(F)(F)F)cc3)CC(=O)N2Cc2ccc(F)cc2)cc1 (stereo not given),-3.6%,0.0%,23.1µM*,-2.9%
Cc1ccc(-c2noc(CN(C)C(=O)c3ccoc3C)n2)cc1,-1.5%,-0.2%,25.7%,3.7%
O=c1ccncn1C1OC(CO)C(O)C1O (stereo not given),-5.1%,2.1%,11.2%,3.9%
C=C1C(=O)[C@@]23[C@H](O)C[C@@H]4C(C)(C)CC[C@H](O)[C@]4(C)[C@@H]2C[C@H](O)[C@@H]1[C@H]3O,?,-2.1%,14.6µM*,-2.0%
FC(F)(F)c1ccc(N2CCN(c3ncnc4c3nnn4Cc3ccccc3Cl)CC2)cc1,-3.3%,-0.3%,?,0.8%
Cc1ccc(S(=O)(=O)N2[C@@H](c3ccc(C(C)(C)C)cc3)C(C(=O)O)=CC[C@H]2c2cccs2)cc1,-20.9%,3.8%,?,?
CC1CCCN(S(=O)(=O)c2ccc(S(=O)(=O)NC(C)c3cccs3)cc2)C1 (stereo not given),?,2.4%,23.1µM*,-1.7%
c1ccc(C(c2ccccc2)N2CCN(c3nc4ccccc4n4cnnc34)CC2)cc1,-17.3%,0.0%,18.4µM*,1.6%
CC(=C/c1ccccc1)/C=N/NC(=O)c1nnn(-c2nonc2N)c1CN1CCC(C)CC1,-1.3%,2.2%,-5.6%,-5.4%
CC(C)CN(CC(C)C)C(=S)Nc1ccc(Cl)cc1,-21.6%,6.0%,25.9µM*,?
COc1ccccc1NS(=O)(=O)c1cc(C(=O)NC2CCN(Cc3ccccc3)CC2)ccc1C,?,0.4%,5.8µM*,0.9%
CCN1C(=O)/C(=C2/C=Cc3cc(C)ccc3N2CC)N(C)C1=S,23.1µM*,0.3%,?,-2.6%
Cc1noc(-c2ccc(Cl)cc2)c1C(=O)O/N=C(\N)c1ccc(C(C)(C)C)cc1,?,1.9%,?,-0.8%
Cc1ccc([C@@H]2CC=C(C(=O)O)[C@H](c3ccc(C(C)(C)C)cc3)N2S(=O)(=O)c2ccc(C)cc2)cc1,-22.7%,3.6%,18.4µM*,nt
COc1ccc(Cl)cc1C(=O)O/N=C(\N)c1ccc(Cl)cc1,3.5%,7.94µM*,?,-1.8%
CC(=O)c1cccc(N=c2scc(-c3ccc(S(=O)(=O)N4CCOCC4)cc3)n2CCO)c1,-0.6%,7.5%,14.6µM*,-1.8%
C[C@@H]1C(=O)N(S(=O)(=O)c2ccccc2[N+](=O)[O-])[C@H]1c1ccc(-c2ccccc2)cc1,5.7%,nt,14.0%,-14.3%
SMILES,A549 tox,Nrf2 ARE act,Nrf2 block,Pin1 inh
CC(=O)c1cccc(NC(=O)c2c(C)nn(-c3ccc(F)cc3)c2-n2cccc2)c1,0.0%,-0.6%,?,0.3%
O=S(=O)(Nc1cccc(-c2cn3cccnc3n2)c1)c1ccc(F)cc1,-28.3%,5.7%,16.4µM*,4.9%
CC1=C(C(=O)N2CCN(c3ccc(Cl)cc3)CC2)C2(CCC(C)CC2)OC1=O (stereo not given),10.7%,1.7%,-23.3%,-5.1%
Cc1sc2ncnc(N3CCC(C(=O)Nc4cc(Cl)ccc4Cl)CC3)c2c1C,-13.2%,-0.5%,?,26.4%
Cc1cc(NC(=O)CCC(=O)N(Cc2cccs2)C(C(=O)NC2CCCC2)c2ccncc2)no1 (stereo not given),-9.2%,0.3%,9.5%,3.6%
N#Cc1nc(COc2ccc(-c3ccccc3)cc2)oc1N1CCC(C(N)=O)CC1,10.7%,nt,?,1.2%
COc1ccc(N=c2nc(-c3ccc(C)cc3)n(-c3ccccc3)s2)cc1,?,nt,?,-0.4%
Cc1ccc(C(=O)Nc2ccc(N3CCN(C(=O)c4cccs4)CC3)cc2)c(Cl)c1,-12.4%,0.1%,23.1µM*,2.2%
COc1ccc(C=O)cc1COc1ccc(NC(C)=O)cc1,-0.4%,nt,3.7%,2.2%
CC(=O)c1ccc(N2CCN(C(=O)C3CCN(S(=O)(=O)c4cccc5nonc45)CC3)CC2)cc1,2.3%,5.2%,nt,7.7%
Nc1ncc(S(=O)(=O)Nc2ccc(F)cc2F)cn1,7.9%,-0.8%,nt,0.6%
C=C1C(=O)O[C@@]23[C@H]1CC[C@@H](C)[C@@H]2CC[C@@]1(C)O[C@@H]31,?,-2.9%,14.6µM*,1.8%
COC(=O)C1=C(C)NC(C)=C(C(=O)OCC(C)C)C1c1ccccc1[N+](=O)[O-] (stereo not given),-9.7%,2.7%,16.4µM*,1.1%
COc1ccc(CN(Cc2ccccc2)S(=O)(=O)c2ccccc2)cc1COc1ccc(NC(C)=O)cc1,-7.8%,nt,15.8%,2.9%
CCOC(=O)/C=C1\CN(Cc2cc(OC)c(OC)c(OC)c2)S(=O)(=O)c2ccc(C(F)(F)F)cc21,0.0%,2.3%,20.6µM*,44.3%
COC(=O)c1cccc(NC(=O)C2CCN(S(=O)(=O)Cc3ccccc3)CC2)c1C,12.4%,-0.2%,8.8%,-0.9%
Cc1ccc(NS(=O)(=O)c2cccc(C(=O)NC3CCN(Cc4ccccc4)CC3)c2)c(C)c1,?,0.4%,20.6µM*,4.4%
CCOc1ccc(C(=O)N/N=C(\c2ccccc2)c2ccccn2)cc1,?,7.9%,20.6µM*,-1.2%
Cc1cn2c(=O)cc(COC(=O)c3cccc(NC(=O)c4ccc(C(C)(C)C)cc4)c3)nc2s1,-14.8%,-0.4%,nt,-4.2%
O=S(=O)(c1ccccc1)c1nc(-c2ccc(F)cc2)oc1N1CCCCCC1,-11.8%,6.4%,25.9µM*,69.4%
COc1ccc(-n2c(=S)[nH]c3cc(C(=O)Nc4ccc(C)c(F)c4)ccc3c2=O)c(OC)c1,-9.7%,0.6%,23.1µM*,-2.4%
Cc1cc(=O)oc2cc(NC(=O)c3ccccc3Cl)ccc12,-1.7%,5.01µM*,22.7%,-5.9%
Cc1cccc(OCC(=O)Nc2ccncc2)c1C,-6.6%,0.0%,7.31µM*,0.7%
CCc1nnc(NC(=O)CSc2nccn2Cc2ccc(F)cc2)s1,15.1%,3.7%,nt,-5.3%
Cc1nn(C)c(C)c1Nc1ccc(N2C(=O)C3CC=CCC3C2=O)cc1[N+](=O)[O-] (stereo not given),-17.4%,4.8%,20.6µM*,0.0%
SMILES,A549 tox,Nrf2 ARE act,Nrf2 block,Pin1 inh
CCC(C)C(NC(=O)OC(C)(C)C)C(=O)NC1COC2CC(n3ccc(=O)[nH]c3=O)OC12 (stereo not given),-4.6%,nt,15.3%,-9.2%
Cc1sc2ncnc(N3CCC(C(=O)Nc4ccc(S(N)(=O)=O)cc4)CC3)c2c1C,10.0%,0.2%,?,11.8%
CN(Cc1ccc(F)cc1)C(=O)c1cccc(S(=O)(=O)N2CCN(Cc3ccccc3)CC2)c1,0.9%,0.1%,?,0.6%
COc1ccc(N=Cc2c(OC)ccc3ccccc23)cc1,-1.5%,3.1%,0.9%,0.8%
COc1cccc(CN(C)CC(=O)Nc2ccccc2C(=O)Nc2ccccc2)c1OC,?,2.5%,23.1µM*,0.5%
CN(CC(=O)Nc1ccc(F)cc1)C(=O)c1cccc(S(=O)(=O)N2CCN(c3ccc(F)cc3)CC2)c1,-22.2%,0.8%,20.6µM*,?

# Screening results deposited in PubChem BioAssay by National Center for Advancing Translational Sciences (NCATS).
